Measurements reported in PubChem BioAssay AID1159580 (chemical genetic matrix, 2015).
In all, about 5,500 compounds went through this assay and about 2,000 (36%) were called active. Another 18% or so got no clear call; they are omitted. The list shows a part of the results. Unmarked numbers belong to inactive results. Rule as the data show it: active = normalized growth mostly below about 0.91 (no sharp cut-off); inconclusive = no clear call, values can overlap the other calls; inactive = mostly above about 0.92.

Test: chemical genetic growth profiling, strain panel (AID 1159580);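 also: tested at 20 µM; growth read once vehicle control cultures reached saturation at 30 °C; 1 = growth at the plate median or of vehicle wells; lower values mean less growth of the strain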
Conditions: growth OD
[1] = S. cerevisiae deletion strains, locus YAL013W, strain DEP1, hits give low values
[2] = S. cerevisiae deletion strains, locus YBR229C, strain ROT2, hits give low values
[3] = S. cerevisiae deletion strains, locus YDL101C, strain DUN1, hits give low values
[4] = S. cerevisiae deletion strains, locus YDR150W, strain NUM1, hits give low values
[5] = S. cerevisiae deletion strains, locus YEL061C, strain CIN8, hits give low values
[6] = S. cerevisiae deletion strains, locus YGR078C, strain PAC10, hits give low values
[7] = S. cerevisiae deletion strains, locus YHR030C, strain SLT2, hits give low values
[8] = S. cerevisiae deletion strains, locus YHR087W, strain rtc3, hits give low values
[9] = S. cerevisiae deletion strains, locus YJL187C, strain SWE1, hits give low values
[10] = S. cerevisiae deletion strains, locus YJR043C, strain POL32, hits give low values
[11] = S. cerevisiae deletion strains, locus YJR075W, strain HOC1, hits give low values
[12] = S. cerevisiae deletion strains, locus YLR039C, strain RIC1, hits give low values
[13] = S. cerevisiae deletion strains, locus YLR058C, strain SHM2 (second series), hits give low values
[14] = S. cerevisiae deletion strains, locus YLR085C, strain ARP6, hits give low values
[15] = S. cerevisiae deletion strains, locus YLR262C, strain YPT6, hits give low values
[16] = S. cerevisiae deletion strains, locus YML094W, strain GIM5, hits give low values
[17] = S. cerevisiae deletion strains, locus YMR219W, strain ESC1, hits give low values
[18] = S. cerevisiae deletion strains, locus YMR263W, strain SAP30, hits give low values
[19] = S. cerevisiae deletion strains, locus YMR307W, strain GAS1, hits give low values
[20] = S. cerevisiae deletion strains, locus YNL153C, strain GIM3, hits give low values
[21] = S. cerevisiae deletion strains, locus YNL298W, strain CLA4 (second series), hits give low values
[22] = S. cerevisiae deletion strains, locus YNL322C, strain KRE1, hits give low values
[23] = S. cerevisiae deletion strains, locus YNR030W, strain Alg12, hits give low values
[24] = S. cerevisiae deletion strains, locus YOL006C, strain TOP1, hits give low values
[25] = S. cerevisiae deletion strains, locus YPL055C, strain LGE1, hits give low values
[26] = S. cerevisiae deletion strains, locus YPL241C, strain CIN2, hits give low values
[27] = S. cerevisiae deletion strains, locus YPR135W, strain CTF4, hits give low values

COC(=O)c1sccc1NC(=O)C1CC1
normalized growth [1]: 0.991
normalized growth [2]: 1
normalized growth [3]: 0.995
normalized growth [4]: 0.942
normalized growth [5]: 0.979
normalized growth [6]: 0.978
normalized growth [7]: 1.01
normalized growth [8]: 0.99
normalized growth [9]: 0.977
normalized growth [10]: 1.02
normalized growth [11]: 0.99
normalized growth [12]: 1.01
normalized growth [13]: 0.976
normalized growth [14]: 0.92
normalized growth [15]: 1.07
normalized growth [16]: 0.962
normalized growth [17]: 0.981
normalized growth [18]: 0.988
normalized growth [19]: 1.06
normalized growth [20]: 1.01
normalized growth [21]: 1
normalized growth [22]: 0.979
normalized growth [23]: 0.989
normalized growth [24]: 0.982
normalized growth [25]: 0.97
normalized growth [26]: 0.97
normalized growth [27]: 1.03
normalized growth (S. cerevisiae strains, strain wild type, hits give low values): 0.992

COC(=O)C1=C(C)NC(C)=C(C(=O)OC)C1c1ccc(-c2ccsc2C(=O)OC)o1
normalized growth [1]: 1
normalized growth [2]: 1
normalized growth (S. cerevisiae deletion strains, locus YCL061C, strain MRC1, hits give low values): 0.989
normalized growth [3]: 1
normalized growth [4]: 0.941
normalized growth [5]: 1.03
normalized growth [6]: 0.994
normalized growth [7]: 1.05
normalized growth [8]: 0.985
normalized growth [9]: 1.01
normalized growth [10]: 0.994
normalized growth [11]: 0.946
normalized growth [12]: 1.05
normalized growth [13]: 0.999
normalized growth [14]: 0.992
normalized growth [15]: 0.999
normalized growth [16]: 1.01
normalized growth [17]: 1
normalized growth [18]: 1
normalized growth [19]: 0.968
normalized growth [20]: 0.99
normalized growth [21]: 1.06
normalized growth [22]: 0.991
normalized growth [23]: 1.02
normalized growth [24]: 1.06
normalized growth [25]: 0.898
normalized growth [26]: 0.862
normalized growth [27]: 1

COC(=O)c1sccc1-c1ccc(C(C)=O)o1
normalized growth [1]: 0.956
normalized growth [2]: 0.975
normalized growth [3]: 0.953
normalized growth (S. cerevisiae deletion strains, locus YDL134C, strain PPH21, hits give low values): 0.974
normalized growth [4]: 0.982
normalized growth [5]: 0.949
normalized growth [6]: 0.947
normalized growth [7]: 0.722
normalized growth [8]: 0.97
normalized growth [10]: 0.977
normalized growth [11]: 0.956
normalized growth (S. cerevisiae deletion strains, locus YKL190W, strain CNB1, hits give low values): 0.976
normalized growth [12]: 0.945
normalized growth [13]: 0.965
normalized growth [14]: 0.751 (active)
normalized growth [15]: 0.961
normalized growth [16]: 0.898
normalized growth [17]: 0.978
normalized growth [18]: 0.977
normalized growth [20]: 0.982
normalized growth [21]: 0.841
normalized growth [22]: 0.935 (active)
normalized growth [23]: 0.885 (active)
normalized growth [24]: 0.727 (active)
normalized growth [25]: 0.974
normalized growth [26]: 0.891
normalized growth [27]: 0.773

COC(=O)C1C2CC3c4[nH]c5cc(OC)ccc5c4CCN3CC2CC(OC(=O)c2cc(OC)c(OC)c(OC)c2)C1OC (stereo not given)
normalized growth [1]: 0.996
normalized growth (S. cerevisiae deletion strains, locus YAL040C, strain CLN3, hits give low values): 1.07
normalized growth (S. cerevisiae deletion strains, locus YDR363W, strain ESC2, hits give low values): 1
normalized growth (S. cerevisiae deletion strains, locus YER002W, strain NOP16, hits give low values): 0.99
normalized growth [11]: 1
normalized growth [18]: 1
normalized growth (S. cerevisiae deletion strains, locus YNL128W, strain TEP1, hits give low values): 0.98
normalized growth (S. cerevisiae deletion strains, locus YNL175C, strain NOP13, hits give low values): 1
normalized growth (S. cerevisiae deletion strains, locus YNL197C, strain WHI3, hits give low values): 0.989
normalized growth (S. cerevisiae deletion strains, locus YNL224C, strain SQS1, hits give low values): 1.04
normalized growth (S. cerevisiae deletion strains, locus YOR083W, strain WHI5 (second series), hits give low values): 0.934
normalized growth [25]: 1.02
